These results are taken from the supplement of paper PMC10849652.

Targets with a hit are over-represented here; the source holds about 8,800 in all. About 0.5% of all pairs of compound and target were hits. A number with no mark means an inactive call.

Holding throughout (experiment): log2 fold change, soluble protein after heating vs DMSO (PISA); higher = thermal stabilisation; K562 lysate, 10 uM; active = over 0.2 and 3.5 SD of the protein, either way, in both replicates (recomputed)
Compound in experiment [1]: C1=CC=C(C=C1)[C@H](COC2=CC3=C(C=C2)NC(=O)N3)NC(=O)C4=CC=CN(C4=O)CC5=CC(=C(C=C5)F)F
In short, it runs like this: (§1)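 Quantification was by TMTpro 16plex LC-MS/MS with equalised channel sums, applied to the supernatant after 21,000xg for 90 min. Samples were crude K562 extract at 1 mg/mL protein in PBS pH 7.4 with 1 mM MgCl2, treated with 10 μM compound for 30 min, heated for 3 min across 48°C-58°C, pooled and brought to 0.5% NP-40 at 4°C. Values are log-two fold changes in thermal stability relative to solvent controls, from duplicates.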

Compound in experiment [2]: CC1=C(SC2=C1C(=N[C@H](C3=NN=C(N32)C)CC(=O)N)C4=CC=C(C=C4)Cl)C
In outline:
as §1

Compound in experiment [3]: CC1=C2C(=CC=C1)N=C(N(C2=O)C3=CC=CC=C3C)CN4C=NC5=C(N=CN=C54)N
In outline:
as §1

Compound in experiment [4]: Cc1sc2c(c1C)C(c1ccc(Cl)cc1)=N[C@@H](CC(=O)OC(C)(C)C)c1nnc(C)n1-2
In short, it runs like this:
as §1

Compound in experiment [5]: c1ccc([C@@H]2C[C@H]2NC2CCNCC2)cc1
In short, it runs like this:
as §1

Chain of UniProt Q0VDF9 (Q0VDF9 whole entry, looked up): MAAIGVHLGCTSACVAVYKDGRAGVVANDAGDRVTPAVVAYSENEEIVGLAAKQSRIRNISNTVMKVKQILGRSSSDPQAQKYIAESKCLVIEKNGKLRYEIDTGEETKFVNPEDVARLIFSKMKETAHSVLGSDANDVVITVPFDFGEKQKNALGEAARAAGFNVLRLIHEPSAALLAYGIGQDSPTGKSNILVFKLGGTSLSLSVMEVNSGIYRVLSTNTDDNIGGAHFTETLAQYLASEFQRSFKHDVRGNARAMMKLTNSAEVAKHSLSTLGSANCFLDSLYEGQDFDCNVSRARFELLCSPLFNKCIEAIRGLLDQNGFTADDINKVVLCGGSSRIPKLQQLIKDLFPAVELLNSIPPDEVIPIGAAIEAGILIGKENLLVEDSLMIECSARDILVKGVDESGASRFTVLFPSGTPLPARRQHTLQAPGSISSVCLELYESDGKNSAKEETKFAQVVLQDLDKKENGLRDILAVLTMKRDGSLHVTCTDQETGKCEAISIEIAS
Chain of UniProt Q99795 (Q99795 whole entry, looked up): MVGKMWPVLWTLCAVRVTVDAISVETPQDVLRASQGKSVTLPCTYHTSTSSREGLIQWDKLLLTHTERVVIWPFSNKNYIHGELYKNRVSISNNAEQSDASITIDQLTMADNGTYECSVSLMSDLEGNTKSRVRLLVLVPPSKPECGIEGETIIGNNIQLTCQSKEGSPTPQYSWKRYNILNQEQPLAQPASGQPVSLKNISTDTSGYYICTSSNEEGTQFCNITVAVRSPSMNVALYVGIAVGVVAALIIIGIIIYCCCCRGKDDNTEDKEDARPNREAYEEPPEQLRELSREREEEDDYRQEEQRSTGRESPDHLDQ
Chain of UniProt Q13478 (Q13478 whole entry, looked up): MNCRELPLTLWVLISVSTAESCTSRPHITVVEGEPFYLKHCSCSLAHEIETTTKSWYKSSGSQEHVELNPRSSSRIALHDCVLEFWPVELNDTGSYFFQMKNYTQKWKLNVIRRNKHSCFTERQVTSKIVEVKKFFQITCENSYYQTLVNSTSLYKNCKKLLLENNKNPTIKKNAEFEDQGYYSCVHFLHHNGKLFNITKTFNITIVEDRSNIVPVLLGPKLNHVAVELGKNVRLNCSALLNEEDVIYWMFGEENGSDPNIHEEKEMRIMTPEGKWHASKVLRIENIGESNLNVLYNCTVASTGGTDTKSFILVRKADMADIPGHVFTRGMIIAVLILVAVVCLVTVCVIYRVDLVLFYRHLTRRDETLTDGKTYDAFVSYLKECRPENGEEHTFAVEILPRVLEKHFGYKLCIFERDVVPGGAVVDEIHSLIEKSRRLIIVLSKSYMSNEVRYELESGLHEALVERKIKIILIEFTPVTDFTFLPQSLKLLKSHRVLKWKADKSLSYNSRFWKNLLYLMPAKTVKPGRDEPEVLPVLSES
Chain of UniProt P09211 (P09211 whole entry, looked up): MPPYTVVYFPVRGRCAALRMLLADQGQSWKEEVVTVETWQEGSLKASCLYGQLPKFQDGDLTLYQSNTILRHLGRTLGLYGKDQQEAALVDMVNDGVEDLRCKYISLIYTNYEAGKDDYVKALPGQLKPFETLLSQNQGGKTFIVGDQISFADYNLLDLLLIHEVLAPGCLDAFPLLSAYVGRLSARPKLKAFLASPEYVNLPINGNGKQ
Chain of UniProt Q92805 (Q92805 whole entry, looked up): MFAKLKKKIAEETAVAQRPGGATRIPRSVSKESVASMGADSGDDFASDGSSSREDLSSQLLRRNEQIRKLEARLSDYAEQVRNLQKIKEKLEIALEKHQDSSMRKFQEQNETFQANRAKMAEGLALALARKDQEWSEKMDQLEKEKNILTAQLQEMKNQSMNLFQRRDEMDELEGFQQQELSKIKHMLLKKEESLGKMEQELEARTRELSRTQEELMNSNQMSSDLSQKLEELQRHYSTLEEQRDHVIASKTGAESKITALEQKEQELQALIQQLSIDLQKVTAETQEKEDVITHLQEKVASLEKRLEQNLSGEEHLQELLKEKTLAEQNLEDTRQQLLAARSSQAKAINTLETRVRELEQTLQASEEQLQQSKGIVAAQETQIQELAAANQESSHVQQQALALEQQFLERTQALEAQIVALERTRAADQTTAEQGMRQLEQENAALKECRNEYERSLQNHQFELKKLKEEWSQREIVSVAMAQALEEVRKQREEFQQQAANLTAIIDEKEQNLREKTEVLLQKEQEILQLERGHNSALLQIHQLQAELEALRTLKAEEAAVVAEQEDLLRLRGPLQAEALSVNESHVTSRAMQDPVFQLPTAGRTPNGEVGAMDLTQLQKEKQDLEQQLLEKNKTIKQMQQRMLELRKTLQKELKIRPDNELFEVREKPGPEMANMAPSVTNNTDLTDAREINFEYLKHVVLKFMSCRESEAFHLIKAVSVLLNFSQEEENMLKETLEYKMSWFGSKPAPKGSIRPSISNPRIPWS
Chain of UniProt Q9P2X3 (Q9P2X3 whole entry, looked up): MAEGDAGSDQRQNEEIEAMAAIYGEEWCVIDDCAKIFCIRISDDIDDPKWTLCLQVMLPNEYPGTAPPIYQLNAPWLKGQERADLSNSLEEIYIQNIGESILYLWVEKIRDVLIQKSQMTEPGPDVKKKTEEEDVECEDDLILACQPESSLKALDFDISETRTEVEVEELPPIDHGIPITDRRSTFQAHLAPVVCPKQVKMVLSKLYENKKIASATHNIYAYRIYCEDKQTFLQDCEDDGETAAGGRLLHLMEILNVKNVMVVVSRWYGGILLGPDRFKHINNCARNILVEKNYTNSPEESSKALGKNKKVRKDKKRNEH
Chain of UniProt P19367 (P19367 whole entry, looked up): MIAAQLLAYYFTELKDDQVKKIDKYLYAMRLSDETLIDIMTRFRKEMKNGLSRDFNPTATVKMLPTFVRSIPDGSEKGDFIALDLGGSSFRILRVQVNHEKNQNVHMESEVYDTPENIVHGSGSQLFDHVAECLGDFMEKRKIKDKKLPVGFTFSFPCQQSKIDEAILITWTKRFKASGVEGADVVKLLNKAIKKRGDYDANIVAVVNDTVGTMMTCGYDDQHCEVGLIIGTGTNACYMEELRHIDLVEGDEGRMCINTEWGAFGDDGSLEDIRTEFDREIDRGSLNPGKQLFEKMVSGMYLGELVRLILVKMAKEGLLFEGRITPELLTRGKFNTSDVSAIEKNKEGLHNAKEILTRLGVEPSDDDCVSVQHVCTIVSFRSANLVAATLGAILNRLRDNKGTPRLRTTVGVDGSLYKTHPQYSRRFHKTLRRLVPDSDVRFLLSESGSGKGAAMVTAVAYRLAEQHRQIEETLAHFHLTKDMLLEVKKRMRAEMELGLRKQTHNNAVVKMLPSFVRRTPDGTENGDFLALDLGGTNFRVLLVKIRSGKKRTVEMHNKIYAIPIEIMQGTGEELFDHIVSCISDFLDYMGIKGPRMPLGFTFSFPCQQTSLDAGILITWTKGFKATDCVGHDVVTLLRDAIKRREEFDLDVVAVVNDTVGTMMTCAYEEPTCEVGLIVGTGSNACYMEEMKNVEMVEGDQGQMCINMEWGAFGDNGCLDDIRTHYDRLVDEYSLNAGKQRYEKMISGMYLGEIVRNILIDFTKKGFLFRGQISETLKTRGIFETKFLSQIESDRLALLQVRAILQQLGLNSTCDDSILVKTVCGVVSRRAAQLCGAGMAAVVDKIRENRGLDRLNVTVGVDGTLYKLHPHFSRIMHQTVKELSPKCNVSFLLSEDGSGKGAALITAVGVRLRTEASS
Chain of UniProt Q9Y5Q8 (Q9Y5Q8 whole entry, looked up): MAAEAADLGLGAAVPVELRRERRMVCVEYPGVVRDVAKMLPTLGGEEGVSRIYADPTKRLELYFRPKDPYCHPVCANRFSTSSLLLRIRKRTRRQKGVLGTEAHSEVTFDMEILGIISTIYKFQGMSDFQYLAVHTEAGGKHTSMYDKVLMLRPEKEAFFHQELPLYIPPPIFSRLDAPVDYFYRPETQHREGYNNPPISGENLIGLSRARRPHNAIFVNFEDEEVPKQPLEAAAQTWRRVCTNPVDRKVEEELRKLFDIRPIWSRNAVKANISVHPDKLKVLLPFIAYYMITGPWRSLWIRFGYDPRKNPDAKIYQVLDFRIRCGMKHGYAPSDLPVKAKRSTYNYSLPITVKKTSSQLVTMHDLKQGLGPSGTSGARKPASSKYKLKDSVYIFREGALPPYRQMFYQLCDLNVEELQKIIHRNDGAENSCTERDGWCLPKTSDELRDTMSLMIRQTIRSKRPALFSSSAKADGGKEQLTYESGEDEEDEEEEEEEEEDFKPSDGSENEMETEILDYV
Chain of UniProt Q9BVP2 (Q9BVP2 whole entry, looked up): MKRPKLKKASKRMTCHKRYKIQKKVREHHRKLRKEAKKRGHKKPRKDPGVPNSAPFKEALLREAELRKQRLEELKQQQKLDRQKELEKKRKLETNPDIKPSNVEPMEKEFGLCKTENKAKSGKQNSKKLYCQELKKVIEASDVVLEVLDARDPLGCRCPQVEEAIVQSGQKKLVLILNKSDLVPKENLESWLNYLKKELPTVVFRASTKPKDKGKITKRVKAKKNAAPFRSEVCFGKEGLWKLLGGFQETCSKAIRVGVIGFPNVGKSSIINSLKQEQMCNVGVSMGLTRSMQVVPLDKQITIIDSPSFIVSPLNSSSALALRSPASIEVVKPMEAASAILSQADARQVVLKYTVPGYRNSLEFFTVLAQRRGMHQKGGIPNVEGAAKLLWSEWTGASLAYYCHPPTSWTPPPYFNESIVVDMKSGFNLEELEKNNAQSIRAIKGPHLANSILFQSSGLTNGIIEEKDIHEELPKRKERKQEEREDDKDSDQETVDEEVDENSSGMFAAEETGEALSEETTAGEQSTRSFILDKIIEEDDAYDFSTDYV
Chain of UniProt Q9ULR0 (Q9ULR0 whole entry, looked up): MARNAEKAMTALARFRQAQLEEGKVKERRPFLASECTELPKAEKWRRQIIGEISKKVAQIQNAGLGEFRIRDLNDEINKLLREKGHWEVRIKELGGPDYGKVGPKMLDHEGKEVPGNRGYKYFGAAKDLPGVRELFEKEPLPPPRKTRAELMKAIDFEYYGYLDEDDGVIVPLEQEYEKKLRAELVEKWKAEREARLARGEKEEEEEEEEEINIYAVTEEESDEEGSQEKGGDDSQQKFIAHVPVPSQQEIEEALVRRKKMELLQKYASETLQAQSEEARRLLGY

In the case of HARS (UniProt P12081), the log2 fold change in experiment [1] was 0.025; in experiment [2] it was 0.006; in experiment [3] it was 0.001; in experiment [4], 0.008; in experiment [5], 0.002.
Take IMPACT (UniProt Q9P2X3): the log2 fold change in experiment [1] was 0.093; in experiment [2], -0.07; in experiment [3] it was -0.18; in experiment [4], -0.067; in experiment [5], -0.13.
For the target HSPA14 (UniProt Q0VDF9), the log2 fold change is 0 in experiment [1]; 0.011 in experiment [2]; -0.004 in experiment [3]; 0.025 in experiment [4]; 0.017 in experiment [5].
In the case of GSK3A (UniProt P49840), the log2 fold change in experiment [1] was -0.041; in experiment [2], 0.03; in experiment [3] it was -0.059; in experiment [4] it was 0.036; in experiment [5], -0.044.
As for GTF2H1 (UniProt P32780), the log2 fold change in experiment [1] is 0.006; in experiment [2], -0.035; in experiment [3], 0.089; in experiment [4], 0.025; in experiment [5], 0.006.
GMPS (UniProt P49915): the log2 fold change in experiment [1] was -0.014; in experiment [2], -0.001; in experiment [3], 0.02; in experiment [4] it was 0.019; in experiment [5], 0.088.
Consider GSTM4 (UniProt Q03013), for which the log2 fold change was -0.04 in experiment [1]; -0.053 in experiment [2]; 0.03 in experiment [3]; 0.09 in experiment [4]; -0.016 in experiment [5].
In the case of GNL3 (UniProt Q9BVP2), the log2 fold change in experiment [1] was 0.018; in experiment [2], 0.087; in experiment [3], 0.006; in experiment [4], -0.023; in experiment [5], 0.041.
For HK1 isoform 2 (UniProt P19367) the same measures were -0.017, 0.017, -0.002, 0.016 and 0.016.
KDM1A (UniProt O60341): the log2 fold change in experiment [1] is 0.007; in experiment [2], -0.004; in experiment [3], 0.018; in experiment [4] it was 0.009; in experiment [5], 0.817 (active).
For the target IL18R1 (UniProt Q13478), the log2 fold change in experiment [1] was -0.612 (active); in experiment [2] it was -0.103; in experiment [3], 0.119; in experiment [4], -0.094; in experiment [5] it was 0.052.
With GSTP1 (UniProt P09211), the log2 fold change in experiment [1] is -0.018; in experiment [2] it was 0.004; in experiment [3], -0.003; in experiment [4] it was -0.017; in experiment [5] it was 0.035.
In the case of GOLGA1 (UniProt Q92805), the log2 fold change in experiment [1] is -0.042; in experiment [2], 0.045; in experiment [3], 0.026; in experiment [4], -0.057; in experiment [5], 0.009.
In the case of GSTM2 (UniProt P28161), the log2 fold change in experiment [1] is -0.007; in experiment [2], 0.03; in experiment [3], -0.048; in experiment [4] it was -0.037; in experiment [5], 0.051.
In the case of HNRNPD isoform 2 (UniProt Q14103), the log2 fold change in experiment [1] was 0.059; in experiment [2], -0.015; in experiment [3] it was -0.01; in experiment [4], 0.018; in experiment [5] it was 0.125.
For the target ISY1 isoform 1 (UniProt Q9ULR0), the log2 fold change in experiment [1] was 0.016; in experiment [2] it was 0; in experiment [3], 0.001; in experiment [4], -0.12; in experiment [5], -0.004.
As to GTF3C5 isoform 3 (UniProt Q9Y5Q8), the log2 fold change was -0.024 in experiment [1]; 0.001 in experiment [2]; 0.019 in experiment [3]; 0.056 in experiment [4]; 0.016 in experiment [5].
Consider GLUD2 (UniProt P49448), for which the log2 fold change in experiment [1] is -0.001; in experiment [2] it was 0.031; in experiment [3], 0.265; in experiment [4], 0.019; in experiment [5] it was 0.022.
For the target HADHA (UniProt P40939), the log2 fold change in experiment [1] is 0.065; in experiment [2], -0.006; in experiment [3] it was 0.102; in experiment [4], 0.117; in experiment [5], -0.008.
In the case of GPA33 (UniProt Q99795), the log2 fold change in experiment [1] is 0.007; in experiment [2], 0.024; in experiment [3], 0.006; in experiment [4] it was -0.248; in experiment [5], -0.514 (active).
On to INPPL1 (UniProt O15357), for which the log2 fold change is 0.014 in experiment [1]; 0.029 in experiment [2]; -0.021 in experiment [3]; 0.012 in experiment [4]; 0.021 in experiment [5].
